Results filed as inconclusive are left out. Where a call stands in place of a potency, no number is given. Calls of active or inactive are those of the source. Calls come from the whole dose curve; as a rule, active = well fitted curve in the direction sought with a large enough effect; inconclusive = small, poorly fitted or top-dose-only effect, or another doubt; inactive = no such curve, though single readings can be large; an effect the other way counts as inactive or inconclusive.
System: not listed separately
Assay: NCATS anti-infectives library activity on HEK293 viability as a counter-qHTS vs the C. elegans viability qHTS (AID 1745854)
Conditions: HEK293 viability counter-screen; series mostly up to 41.8 µM
In short: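 HEK293 cells, 1500 per well, exposed 24 hr at 37C in 5% CO2 to compounds in a 1:5 titration, up to 41.7 uM final. Viability read as CellTiter-Glo luminescence after 10 min at room temperature.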

SMILES	outcome
C[C@@]1(c2cc(-c3cncnc3)c(F)cc2F)CCSC(N)=N1	inactive
N[C@@H](CC(=O)N1CCn2c(nnc2C(F)(F)F)C1)Cc1cc(F)c(F)cc1F	inactive
CNC(=O)c1c(-c2ccc(F)cc2)oc2cc(N(CCO)S(C)(=O)=O)c(C3CC3)cc12	inactive

Target: Glutathione peroxidase 1 (Homo sapiens) (UniProt P07203)
Sequence (P07203 whole entry, looked up): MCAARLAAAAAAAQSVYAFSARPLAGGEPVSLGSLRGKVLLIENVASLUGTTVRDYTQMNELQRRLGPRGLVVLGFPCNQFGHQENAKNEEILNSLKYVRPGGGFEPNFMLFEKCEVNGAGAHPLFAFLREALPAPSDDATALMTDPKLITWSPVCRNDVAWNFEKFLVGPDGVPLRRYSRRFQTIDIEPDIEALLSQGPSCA
Assay: Primary qHTS Assay for Inhibitors of Recombinant Selenoprotein Glutathione Peroxidase 1 (GPX1) (AID 1845191); note: nearly all actives have a fitted effect of over 65% in size
Conditions: recombinant GPX1, GR-coupled NADPH fluorescence, 15 min; series mostly up to 48.8 µM
In short: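 GR-coupled assay: compounds preincubated 30 min at room temperature with GPX1, then reaction started with CHP; final 10 nM GPX1, 1 mM GSH, 0.5 mM CHP, 0.5 mM NADPH, 100 nM GR, 0.01% BSA, pH 7.5 Tris buffer. NADPH fluorescence (340/450 nm) read at 0 and 15 min.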

SMILES	Potency
CC1=C(CC(=O)O)c2cc(F)ccc2C1=Cc1ccc(S(C)=O)cc1 (stereo not given)	inactive
Cc1cc(NC(=O)Nc2ccc(N(C)C)cc2)c2cc(F)cc(F)c2n1	inactive
CCC[C@H](Nc1nc(-c2ccc(NC(=O)NCC)c(OC)c2)ncc1C)c1cccnc1	inactive
COc1cc2nccc(Oc3ccc(NC(=O)Nc4ccc(F)cc4F)c(F)c3)c2cc1OC	inactive
Cc1cc(OCCCS(C)(=O)=O)cc(C)c1-c1cccc(COc2ccc3c(c2)OC[C@H]3CC(=O)O)c1	inactive
Cc1ccc(NC(=O)c2cccc(N(C)C)c2)cc1NC(=O)c1ccc(O)cc1	inactive
O=C1CCCC(=O)C1C(=O)c1ccc(C(F)(F)F)cc1[N+](=O)[O-]	inactive
COc1c(C)cnc(Cn2cnc3c(Cl)nc(N)nc32)c1C	inactive
N#CC(c1ccc(Cl)cc1)c1c(Cl)cc(-n2ncc(=O)[nH]c2=O)cc1Cl (stereo not given)	inactive
COc1cc2ncn(-c3cc(OCc4ccccc4S(C)(=O)=O)c(C#N)s3)c2cc1OC	inactive
Cc1cccc(-c2[nH]c(C(C)(C)C)nc2-c2ccc3c(c2)OCO3)n1	inactive
CC(C)C[C@H](NC(=O)c1cc2ccccc2s1)C(=O)N1CCN(C(=O)[C@H](CO)NS(=O)(=O)c2ccc(Cl)cc2Cl)CC1	inactive
